Calls of active or inactive are those of the source. The calls were made as follows: active = hit-call score of the fitted dose curve at least 0.9, where 1 is the maximum; inactive = score below 0.9.
Legend:
[1] = ATG_GLI_CIS: Attagene CIS-FACTORIAL HepG2 Assay for human Zinc Finger Protein GLI1 (AID 2282945); settings: HepG2, Attagene cis-factorial reporter mRNA, GLI element; actives raise or lower the signal
Outline: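 Bidirectional curve fits relative to DMSO, using reporter mRNA levels from RT-PCR plus capillary electrophoresis. Cells were HepG2 transiently carrying cis-regulated reporter constructs, harvested 24 h after dosing.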

[2] = target: Bile acid receptor (Homo sapiens) (UniProt Q96RI1); assay: ATG_IR1_CIS: Attagene CIS-FACTORIAL HepG2 Assay for human Nuclear Receptor Subfamily 1 Group H Member 4 (NR1H4), IR1 submotif (AID 2282946); settings: IR1 reporter transcription, actives raise or lower the signal
Sequence of Bile acid receptor (Homo sapiens) (Q96RI1 whole entry, looked up): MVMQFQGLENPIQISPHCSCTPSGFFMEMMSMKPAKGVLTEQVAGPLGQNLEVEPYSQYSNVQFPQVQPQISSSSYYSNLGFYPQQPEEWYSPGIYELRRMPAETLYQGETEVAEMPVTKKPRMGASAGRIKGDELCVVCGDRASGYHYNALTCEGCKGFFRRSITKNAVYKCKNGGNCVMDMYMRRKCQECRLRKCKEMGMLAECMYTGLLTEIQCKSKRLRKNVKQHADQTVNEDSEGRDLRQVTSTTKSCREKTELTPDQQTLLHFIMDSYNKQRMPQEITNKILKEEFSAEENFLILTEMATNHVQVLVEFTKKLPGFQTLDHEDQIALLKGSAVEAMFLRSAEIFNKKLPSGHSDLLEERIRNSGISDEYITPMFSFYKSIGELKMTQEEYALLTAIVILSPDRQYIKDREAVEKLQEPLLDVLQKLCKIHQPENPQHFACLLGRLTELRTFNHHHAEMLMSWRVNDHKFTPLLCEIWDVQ
Outline: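 HepG2 cells transiently transfected with multiplexed cis-element reporter units read endogenous transcription factor activity. After 24 h compound exposure, reporter mRNA was quantified by RT-PCR, fluorescent labelling, HpaI digestion and capillary electrophoresis; bidirectional fitting versus DMSO baseline.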

[3] = ATG_ISRE_CIS: Attagene CIS-FACTORIAL HepG2 Assay for human Interferon Regulatory Factor 1 (IRF1) binding to an Interferon-Stimulated Response Element (ISRE) (AID 2282948); settings: HepG2 ISRE cis-reporter (Attagene), mRNA transcription readout; actives raise or lower the signal
Outline: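 Multiplexed mRNA reporter readout in human liver HepG2 cells: cis-element-driven reporters transfected, compound added for 24 h, transcripts amplified, fluorescently labelled and sized by capillary electrophoresis; curve fitting bidirectional against DMSO.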

[4] = ATG_M_32_CIS: Attagene CIS-FACTORIAL HepG2 Assay for M32 Transcription Factor (Internal Marker) (AID 2282949); settings: HepG2 Attagene cis-factorial M32 reporter, mRNA; actives raise or lower the signal;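 also: background control marker of the multiplexed CIS panel rather than a real target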
Outline: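 Transient MRTU transfection of HepG2; 24 h compound treatment; TriZol RNA, oligo(dT) RT, reporter PCR, 6-FAM primer extension, HpaI cut, CE. Gain/loss of signal vs DMSO.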

[5] = ATG_M_06_CIS: Attagene CIS-FACTORIAL HepG2 Assay for M06 Transcription Factor (Internal Marker) (AID 2282950); settings: HepG2 Attagene CIS-FACTORIAL M06 internal marker reporter; actives raise or lower the signal
Outline: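 Measured 24 h post-dosing in transiently transfected HepG2 cells, this internal-marker endpoint reports reporter mRNA via RT-PCR with fluorescent primer extension and capillary electrophoresis. DMSO served as negative control and baseline for bidirectional fitting.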

[6] = target: Hypoxia-inducible factor 1-alpha (Homo sapiens) (UniProt Q16665); assay: ATG_HIF1a_CIS: Attagene CIS-FACTORIAL HepG2 Assay for human Hypoxia Inducible Factor 1 (HIF1A) (AID 2282951); settings: HepG2 Attagene cis-factorial HIF1a reporter transcription; actives raise or lower the signal
Sequence of Hypoxia-inducible factor 1-alpha (Homo sapiens) (Q16665 whole entry, looked up): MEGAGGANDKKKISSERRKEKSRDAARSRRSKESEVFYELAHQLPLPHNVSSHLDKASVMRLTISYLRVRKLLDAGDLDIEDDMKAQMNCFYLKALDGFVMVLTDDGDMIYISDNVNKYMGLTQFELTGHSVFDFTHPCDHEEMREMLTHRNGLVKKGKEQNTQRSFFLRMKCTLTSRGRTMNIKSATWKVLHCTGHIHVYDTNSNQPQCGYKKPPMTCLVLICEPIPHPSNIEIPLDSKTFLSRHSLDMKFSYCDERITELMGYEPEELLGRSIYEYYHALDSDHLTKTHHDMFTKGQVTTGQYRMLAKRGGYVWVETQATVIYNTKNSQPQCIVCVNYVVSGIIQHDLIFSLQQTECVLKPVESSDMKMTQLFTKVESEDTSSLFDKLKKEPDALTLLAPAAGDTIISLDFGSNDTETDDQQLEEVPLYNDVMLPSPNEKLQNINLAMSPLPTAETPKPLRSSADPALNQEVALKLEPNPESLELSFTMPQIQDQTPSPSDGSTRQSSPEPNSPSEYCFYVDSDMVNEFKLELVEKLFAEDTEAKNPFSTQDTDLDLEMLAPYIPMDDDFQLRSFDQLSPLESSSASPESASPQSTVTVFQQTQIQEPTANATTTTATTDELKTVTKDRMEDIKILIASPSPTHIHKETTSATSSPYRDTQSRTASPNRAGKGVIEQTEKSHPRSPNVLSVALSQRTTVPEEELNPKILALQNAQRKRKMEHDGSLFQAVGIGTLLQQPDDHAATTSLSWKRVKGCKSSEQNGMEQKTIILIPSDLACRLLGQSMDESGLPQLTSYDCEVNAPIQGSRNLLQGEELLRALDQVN
Outline: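 HepG2 cells transiently transfected with multiple cis-regulated reporter transcription units measure endogenous transcription factor activity. After 24 h exposure, reporter mRNA is quantified by RT-PCR with 6-FAM labelling, HpaI digestion and capillary electrophoresis. Bidirectional fitting against DMSO.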

[7] = target: Hepatocyte nuclear factor 6 (Homo sapiens) (UniProt Q9UBC0); assay: ATG_HNF6_CIS: Attagene CIS-FACTORIAL HepG2 Assay for human Hepatocyte Nuclear Factor 6 (HNF6) (AID 2282952); settings: HepG2 Attagene cis-factorial HNF6 reporter transcription; actives raise or lower the signal
Sequence of Hepatocyte nuclear factor 6 (Homo sapiens) (Q9UBC0 whole entry, looked up, the tested form may be a part): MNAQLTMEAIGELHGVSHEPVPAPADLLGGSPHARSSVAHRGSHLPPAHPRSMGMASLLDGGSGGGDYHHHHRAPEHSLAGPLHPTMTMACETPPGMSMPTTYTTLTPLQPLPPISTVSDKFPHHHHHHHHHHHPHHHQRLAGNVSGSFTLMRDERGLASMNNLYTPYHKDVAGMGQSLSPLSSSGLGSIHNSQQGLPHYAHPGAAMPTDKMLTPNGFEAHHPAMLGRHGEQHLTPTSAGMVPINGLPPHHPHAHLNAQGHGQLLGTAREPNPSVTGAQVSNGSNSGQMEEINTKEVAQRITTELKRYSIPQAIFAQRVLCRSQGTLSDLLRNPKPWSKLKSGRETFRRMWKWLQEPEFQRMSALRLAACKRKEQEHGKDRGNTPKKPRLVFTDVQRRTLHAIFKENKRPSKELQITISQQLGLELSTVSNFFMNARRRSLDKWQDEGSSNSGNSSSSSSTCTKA
Outline: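 Readout: fluorescent reporter-transcript fragments resolved by capillary electrophoresis after RT-PCR, reflecting endogenous factor activity in transfected HepG2. Exposure 24 h. Gain or loss of signal fitted bidirectionally against DMSO.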

[8] = target: Heat shock factor protein 1 (Homo sapiens) (UniProt Q00613); assay: ATG_HSE_CIS: Attagene CIS-FACTORIAL HepG2 Assay for human Heat Shock Transcription Factor 1 (HSE) (AID 2282953); settings: HepG2 HSE cis-reporter, Attagene RNA transcription; actives raise or lower the signal
Sequence of Heat shock factor protein 1 (Homo sapiens) (Q00613 whole entry, looked up): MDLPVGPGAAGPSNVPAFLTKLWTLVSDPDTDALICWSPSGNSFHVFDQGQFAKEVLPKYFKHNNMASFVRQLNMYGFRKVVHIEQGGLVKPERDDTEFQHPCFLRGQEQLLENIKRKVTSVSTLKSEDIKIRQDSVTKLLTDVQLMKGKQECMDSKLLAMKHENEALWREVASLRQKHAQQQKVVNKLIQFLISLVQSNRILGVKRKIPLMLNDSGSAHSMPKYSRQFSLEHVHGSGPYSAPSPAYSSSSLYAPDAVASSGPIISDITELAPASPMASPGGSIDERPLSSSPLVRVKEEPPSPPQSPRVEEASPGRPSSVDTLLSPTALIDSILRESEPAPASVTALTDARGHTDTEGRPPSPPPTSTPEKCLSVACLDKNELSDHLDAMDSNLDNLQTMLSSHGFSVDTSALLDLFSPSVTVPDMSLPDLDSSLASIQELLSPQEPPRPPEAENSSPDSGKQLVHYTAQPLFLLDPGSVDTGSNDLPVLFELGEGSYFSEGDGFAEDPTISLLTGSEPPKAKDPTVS
Outline: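 Reporter mRNA induction in HepG2 is measured 24 h after dosing, using transiently transfected multiplexed cis-regulated reporter units. Signal comes from capillary electrophoresis of labelled RT-PCR products, with DMSO as negative control.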

[9] = ATG_MRE_CIS: Attagene CIS-FACTORIAL HepG2 Assay for human Metal Responsive Element (MRE) (AID 2282954); settings: HepG2 MRE cis-reporter transcription, Attagene multiplex; actives raise or lower the signal
Outline: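 Multiplexed cis-reporter assay in human HepG2 liver cells, 24 h incubation with test chemical. Reporter transcripts measured by RT-PCR and capillary electrophoresis; values from bidirectional curve fitting versus DMSO.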

[10] = ATG_PBREM_CIS: Attagene CIS-FACTORIAL HepG2 Assay for human Phenobarbital-responsive Enhancer Module (PBREM) (AID 2282955); settings: HepG2 PBREM cis-reporter, Attagene multiplexed transcription; actives raise or lower the signal
Outline: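 HepG2 cells transiently transfected with multiple cis-regulated reporter units measure endogenous transcription factor activity; 24 h compound exposure. Reporter mRNA quantified by RT-PCR, fluorescent labelling, HpaI digestion and capillary electrophoresis; bidirectional fit versus DMSO.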

[11] = target: Paired box protein Pax-6 (Homo sapiens) (UniProt P26367); assay: ATG_Pax6_CIS: Attagene CIS-FACTORIAL HepG2 Assay for human Paired Box 6 (PAX6) (AID 2282956); settings: HepG2 CIS-FACTORIAL PAX6 reporter transcription, RNA readout; actives raise or lower the signal
Sequence of Paired box protein Pax-6 (Homo sapiens) (P26367 whole entry, looked up): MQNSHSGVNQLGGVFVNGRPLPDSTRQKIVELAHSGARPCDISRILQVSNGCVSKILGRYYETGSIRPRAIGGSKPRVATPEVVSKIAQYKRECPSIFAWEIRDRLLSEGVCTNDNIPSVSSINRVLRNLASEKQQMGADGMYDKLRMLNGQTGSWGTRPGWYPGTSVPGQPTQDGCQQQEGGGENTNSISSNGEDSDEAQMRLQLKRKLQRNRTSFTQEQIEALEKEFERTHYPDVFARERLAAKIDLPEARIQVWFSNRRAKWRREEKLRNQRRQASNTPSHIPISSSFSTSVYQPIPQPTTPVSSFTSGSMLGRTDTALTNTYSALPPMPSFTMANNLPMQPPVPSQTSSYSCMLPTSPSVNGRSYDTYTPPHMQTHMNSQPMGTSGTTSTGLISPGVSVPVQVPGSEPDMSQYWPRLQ
Outline: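 Fluorescent RT-PCR products separated by capillary electrophoresis report PAX6-linked promoter mRNA in HepG2 cells 24 h post-dose. Curves fitted bidirectionally, DMSO as negative control.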

[12] = ATG_PXRE_CIS: Attagene CIS-FACTORIAL HepG2 Assay for human Pregnane X Receptor Element (PXRE) (AID 2282957); settings: HepG2 Attagene CIS-FACTORIAL PXRE reporter, mRNA; actives raise or lower the signal
Outline: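 Read-out: fluorescence of reporter-specific RT-PCR products resolved by capillary electrophoresis, fitted bidirectionally relative to DMSO. Human HepG2 liver cells carried transfected cis-promoter reporter units and were exposed to chemicals for 24 h.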

[13] = ATG_PPRE_CIS: Attagene CIS-FACTORIAL HepG2 Assay for human Peroxisome Proliferator-activated Response Element (PPRE) (AID 2282958); settings: HepG2 PPRE cis-element reporter, Attagene transcription factor profiling; actives raise or lower the signal
Outline: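 HepG2 cells are transiently transfected with multiplexed cis-promoter reporter units to report endogenous PPAR activity. After 24 h dosing, reporter mRNA is read by RT-PCR and capillary electrophoresis. Fitting is bidirectional against DMSO.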

[14] = ATG_RORE_CIS: Attagene CIS-FACTORIAL HepG2 Assay for human RAR-related Orphan Receptor Element (RORE) (AID 2282959); settings: HepG2 Attagene cis-factorial RORE reporter, mRNA; actives raise or lower the signal
Outline: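 HepG2 cells carrying transiently transfected cis-regulated reporter units; RORE-driven reporter mRNA quantified 24 h post-dosing by RT-PCR, 6-FAM primer extension, HpaI digestion and capillary electrophoresis. Bidirectional fit versus DMSO.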

[15] = ATG_Sox_CIS: Attagene CIS-FACTORIAL HepG2 Assay for human SRY-box transcription factor (SOX) (AID 2282960); settings: HepG2 Attagene cis-factorial SOX reporter, mRNA; actives raise or lower the signal
Outline: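 HepG2 cells transiently transfected with multiple cis-regulated reporter units, then dosed for 24 h. Reporter mRNA quantified by RT-PCR, fluorescent labelling, HpaI digestion and capillary electrophoresis; bidirectional fit versus DMSO.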

[16] = target: Transcription factor Sp1 (Homo sapiens) (UniProt P08047); assay: ATG_Sp1_CIS: Attagene CIS-FACTORIAL HepG2 Assay for human Specificity Protein 1 (Sp1) (AID 2282961); settings: HepG2 Sp1 cis-reporter transcription, actives raise or lower the signal
Sequence of Transcription factor Sp1 (Homo sapiens) (P08047 whole entry, looked up): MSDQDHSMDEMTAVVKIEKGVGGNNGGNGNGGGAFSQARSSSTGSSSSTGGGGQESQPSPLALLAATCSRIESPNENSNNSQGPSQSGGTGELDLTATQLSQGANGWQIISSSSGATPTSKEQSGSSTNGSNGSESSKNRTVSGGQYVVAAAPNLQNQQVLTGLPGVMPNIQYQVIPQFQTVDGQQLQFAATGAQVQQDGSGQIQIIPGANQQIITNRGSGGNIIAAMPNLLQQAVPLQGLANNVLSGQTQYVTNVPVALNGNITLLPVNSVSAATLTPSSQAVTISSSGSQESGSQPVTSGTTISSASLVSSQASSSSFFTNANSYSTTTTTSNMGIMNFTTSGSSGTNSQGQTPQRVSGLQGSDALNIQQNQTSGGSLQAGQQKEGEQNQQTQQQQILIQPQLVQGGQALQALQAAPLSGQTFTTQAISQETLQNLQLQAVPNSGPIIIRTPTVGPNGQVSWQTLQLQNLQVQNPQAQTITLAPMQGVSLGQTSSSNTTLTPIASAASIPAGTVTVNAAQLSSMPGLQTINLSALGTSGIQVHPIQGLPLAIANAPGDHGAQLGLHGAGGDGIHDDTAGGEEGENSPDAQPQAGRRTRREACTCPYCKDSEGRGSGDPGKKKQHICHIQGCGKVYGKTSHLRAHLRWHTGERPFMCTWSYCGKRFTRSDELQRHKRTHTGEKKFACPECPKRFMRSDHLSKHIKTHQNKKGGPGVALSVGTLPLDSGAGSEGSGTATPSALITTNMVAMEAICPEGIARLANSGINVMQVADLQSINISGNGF
Outline: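 HepG2 cells transiently transfected with multiplexed cis-regulated reporter constructs, chemical exposure 24 h. Reporter mRNA quantified by RT-PCR with capillary electrophoresis; bidirectional fit relative to DMSO.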

[17] = ATG_SREBP_CIS: Attagene CIS-FACTORIAL HepG2 Assay for human Sterol Regulatory Element Binding (SREBP) (AID 2282962); settings: HepG2 Attagene cis-factorial SREBP reporter, mRNA; actives raise or lower the signal
Outline: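 Endogenous factor activity is measured in HepG2 through multiplexed reporter units under cis-element control. Following a 24 h incubation, reporter transcripts are reverse-transcribed, PCR-amplified and sized by capillary electrophoresis; activity is fitted in both directions relative to DMSO.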

[18] = target: Signal transducer and activator of transcription 3 (Homo sapiens) (UniProt P40763); assay: ATG_STAT3_CIS: Attagene CIS-FACTORIAL HepG2 Assay for human Signal Transducer and Activator of Transcription 3 (STAT3) (AID 2282963); settings: HepG2, Attagene cis-factorial STAT3 reporter transcription; actives raise or lower the signal
Sequence of Signal transducer and activator of transcription 3 (Homo sapiens) (P40763 whole entry, looked up): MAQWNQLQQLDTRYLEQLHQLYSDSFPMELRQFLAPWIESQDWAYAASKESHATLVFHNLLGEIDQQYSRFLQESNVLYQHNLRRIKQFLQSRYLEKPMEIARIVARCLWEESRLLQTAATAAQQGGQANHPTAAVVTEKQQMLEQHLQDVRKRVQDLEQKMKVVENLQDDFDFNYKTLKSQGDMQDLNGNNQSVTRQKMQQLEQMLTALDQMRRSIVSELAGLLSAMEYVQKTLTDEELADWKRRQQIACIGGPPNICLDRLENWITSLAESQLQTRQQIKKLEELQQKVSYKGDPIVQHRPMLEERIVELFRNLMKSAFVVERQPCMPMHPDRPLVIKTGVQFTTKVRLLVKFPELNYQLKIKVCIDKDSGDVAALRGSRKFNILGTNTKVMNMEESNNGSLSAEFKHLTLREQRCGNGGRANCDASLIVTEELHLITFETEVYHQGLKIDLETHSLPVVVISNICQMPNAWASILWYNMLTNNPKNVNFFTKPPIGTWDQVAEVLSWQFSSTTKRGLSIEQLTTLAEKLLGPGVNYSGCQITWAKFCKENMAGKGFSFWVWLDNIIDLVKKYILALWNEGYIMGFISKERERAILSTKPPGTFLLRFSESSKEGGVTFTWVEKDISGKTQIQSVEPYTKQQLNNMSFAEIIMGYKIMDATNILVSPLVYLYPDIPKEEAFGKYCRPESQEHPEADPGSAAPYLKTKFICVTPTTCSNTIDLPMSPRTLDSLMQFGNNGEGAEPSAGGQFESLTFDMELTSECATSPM
Outline: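 Cis-factorial format: endogenous transcription factors in HepG2 drive transfected reporter units. After 24 h treatment, reporter RNA was reverse-transcribed, amplified, FAM-labelled and HpaI-digested before CE analysis; activity scored in both directions against DMSO.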

[19] = ATG_TA_CIS: Attagene CIS-FACTORIAL HepG2 Assay for human TA Basal Promoter (AID 2282964); settings: HepG2 Attagene CIS-factorial TA basal promoter reporter; actives raise or lower the signal
Outline: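 Cis-factorial format in HepG2: reporters report endogenous factors, not chimeric Gal4 fusions. After 24 h treatment, reporter transcripts were measured by RT-PCR-capillary electrophoresis fluorescence, analysed bidirectionally versus DMSO.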

[20] = ATG_GRE_CIS: Attagene CIS-FACTORIAL HepG2 Assay for human Glucocorticoid Response Elements (GRE) (AID 2282947); settings: HepG2 GRE cis-reporter, Attagene multiplex mRNA; actives raise or lower the signal
Outline: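 Multiplexed cis-reporter mRNA induction, HepG2, 24 h post-dose. RT-PCR, FAM-labelled, HpaI-digested amplicons by CE. Bidirectional fit vs DMSO.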

Measured: AC50

CCCCOCC(C)OCC(C)O (stereo not drawn)
not listed: [20]
inactive: all other assays above

CCCCCCCCSCc1cc(C)c(O)c(CSCCCCCCCC)c1
active: [12] 19.8 µM
not listed: [11] | [19]
inactive: all other assays above

CCCCCCCCOS(=O)(=O)O
active: [13] 31.3 µM
not listed: [4] | [11]
inactive: all other assays above

CC(C)CCOC(=O)CC(C)C
not listed: [5] | [6]
inactive: all other assays above

CC(=O)CC(=O)N(C)C
not listed: [10] | [13]
inactive: all other assays above

CCCCCCOC(C)=O
not listed: [5] | [8] | [14]
inactive: all other assays above

C=C(C)C(=O)OCCOCCOC(=O)C(=C)C
not listed: [14] | [20]
inactive: all other assays above

CCCc1ccc(O)cc1
not listed: [4] | [5] | [6]
inactive: all other assays above

O=C1OCc2ccccc21
not listed: [11] | [14]
inactive: all other assays above

O=S(=O)(O)c1cc(S(=O)(=O)O)c2c(N=Nc3ccccc3)c(O)ccc2c1
not listed: [6] | [7] | [13] | [14] | [19]
inactive: all other assays above

NC(N)=S
not listed: [8] | [13] | [14]
inactive: all other assays above

CC1=C(C=O)C(C)(C)CCC1
active: [12] 1.75 µM
not listed: [6] | [15]
inactive: all other assays above

[Cl][Dy]([Cl])[Cl]
not listed: [7] | [13] | [15]
inactive: all other assays above

From PubChem BioAssay (EPA / NIEHS)
